# Experimental data from paper PMC11062922 (Nature Chemical Biology, 2023).
# Like-named read-outs stand apart in the source and are kept apart here.
# Columns and labels:
# Set-up in all cases: species or system human, MV4-11 + K-562 + COLO205 + SK-N-BE2 + OVCAR-8
# LIMK1 = conditions: read-out: apparent Kd, n = 1
# AURKA = conditions: read-out: apparent Kd; compound concentrations:100 nM and 1000 nM (sheet 'Samples'); n = 1
# MAPK10 = conditions: read-out: apparent Kd; compound concentrations:100 nM and 1000 nM (sheet 'Samples'); n = 1
# SYK = conditions: read-out: apparent Kd, n = 1
# PIK3CD = conditions: read-out: apparent Kd, n = 1
# PRKAG1 = conditions: read-out: apparent Kd, n = 1
# PIK3CG = conditions: read-out: apparent Kd, compound concentrations: 100 nM and 1000 nM (sheet 'Samples'), n = 1
# MAP2K2 = conditions: read-out: apparent Kd, n = 1
# MAPK11 = conditions: read-out: apparent Kd, n = 1
# PKN3 = conditions: read-out: apparent Kd; compound concentrations:100 nM and 1000 nM (sheet 'Samples'); n = 1
# PIM2 = conditions: read-out: apparent Kd, compound concentrations: 100 nM and 1000 nM (sheet 'Samples'), n = 1
# CDK4 = conditions: read-out: apparent Kd, n = 1
# STK10 = conditions: read-out: apparent Kd; compound concentrations:100 nM and 1000 nM (sheet 'Samples'); n = 1
# EPHB3 = conditions: read-out: apparent Kd; compound concentrations: 100 nM and 1000 nM (sheet 'Samples'), CATDS: 4.67907505867102E-2; n = 1
# CDK7 = conditions: read-out: apparent Kd, n = 1
# ERCC2 = conditions: read-out: apparent Kd; compound concentrations: 100 nM and 1000 nM (sheet 'Samples'), CATDS: 0.17876672107785799; n = 1
# BMPR1A = conditions: read-out: apparent Kd; compound concentrations:100 nM and 1000 nM (sheet 'Samples'); n = 1
# NUAK1 = conditions: read-out: apparent Kd; compound concentrations:100 nM and 1000 nM (sheet 'Samples'); n = 1
# [1] = compound concentrations:100 nM and 1000 nM (sheet 'Samples')
smiles,measurement,setting,value
CC(C)c1nc(-c2cccc(NS(=O)(=O)c3c(F)cccc3F)c2F)c(-c2ccnc(Nc3ccc(N4CCOCC4)nc3)n2)s1 [GSK2008607A],potency estimated from few doses,"LIMK1; compound concentrations: 100 nM and 1000 nM (sheet 'Samples'), CATDS: 3.4604855317968697E-2",358 nM
Nc1nc(N)c2nc(-c3ccccc3)[nH]c2n1 [SKF-12778],potency estimated from few doses,AURKA,1110 nM
same,potency estimated from few doses,MAPK10,925 nM
same,potency estimated from few doses,SYK; [1],1850 nM
CC(C)c1nc(-c2ccc(F)c(NS(=O)(=O)c3c(F)cccc3F)c2)c(-c2ccnc(Nc3ccc(N4CCOCC4)nc3)n2)s1 [GSK1804250A],potency estimated from few doses,LIMK1; [1],125 nM
COc1ccc(C2=C(c3cn(C)c4ccccc34)C(=O)NC2=O)cc1OC [RO3206363-000],potency estimated from few doses,"PIK3CD; compound concentrations: 100 nM and 1000 nM (sheet 'Samples'), CATDS: 0.47573299908292999",9.3 nM
same,potency estimated from few doses,"PRKAG1; compound concentrations: 100 nM and 1000 nM (sheet 'Samples'), CATDS: 0.103334601265543",99.5 nM
COc1ccc(S(=O)(=O)NC2CCN(c3cc(C)nc(Nc4cccc(C#N)c4)n3)CC2)cc1.O=C(O)C(F)(F)F [GSK1653539A],potency estimated from few doses,PIK3CG; CATDS: 0.32479738642046602,1380 nM
CS(=O)(=O)c1ccc(-c2nc3n(c2-c2ccncc2)CCC3)cc1 [SKF-105942],potency estimated from few doses,"PIK3CD; compound concentrations: 100 nM and 1000 nM (sheet 'Samples'), CATDS: 0.51073942178012399",141 nM
Nc1c(C(=O)c2ccccc2)cnn1-c1ccc(F)cc1 [RO1151246-000],potency estimated from few doses,MAP2K2; [1],1540 nM
same,potency estimated from few doses,MAPK11; [1],1420 nM
same,potency estimated from few doses,PKN3,2070 nM
COc1cc(N2CCN(C(C)C)CC2)ccc1Nc1nc(Nc2cccc(F)c2C(=O)O)c2cc[nH]c2n1 [GSK1819799A],potency estimated from few doses,PIM2; CATDS: 4.4865682499900299E-2,1710 nM
Cc1ccc(-n2nc(C(C)(C)C)cc2NC(=O)Nc2ccc(OCCN3CCOCC3)cc2)cc1 [BIRB0876BS],potency estimated from few doses,PIK3CD; [1],9.61 nM
Cc1ccc(CC(=O)N2CCc3cc(-c4cn(C)c5ncnc(N)c45)ccc32)cc1 [GSK2634758A],potency estimated from few doses,"CDK4; compound concentrations: 100 nM and 1000 nM (sheet 'Samples'), CATDS: 0.135917779714779",2250 nM
COc1cc2ncn(-c3cc(OCc4sccc4Cl)c(C(N)=O)s3)c2cc1OC [GSK448459A],potency estimated from few doses,STK10,333 nM
COc1ccc(Nc2nccc(N3CCC(NC(=O)Nc4cccc(OC)c4)C3)n2)cc1 (stereo not drawn) [GSK1379742A],potency estimated from few doses,"MAP2K2; compound concentrations: 100 nM and 1000 nM (sheet 'Samples'), CATDS: 0.114470387989454",1980 nM
Cc1ccc(NC(=O)c2ccc(Cl)cc2)cc1-c1ccc(C(=O)Nc2ccncc2)cc1 [GSK1398467A],potency estimated from few doses,"CDK4; compound concentrations: 100 nM and 1000 nM (sheet 'Samples'), CATDS: 0.17554209006480601",1650 nM
COc1ccc(COc2ccc(Cc3cnc(N)nc3N)cc2OC)cc1 [GW632580X],potency estimated from few doses,MAP2K2; [1],1630 nM
Fc1cccc(COc2ccc(Nc3ncncc3C#Cc3ccccc3)cc2Cl)c1 [GW651576X],potency estimated from few doses,EPHB3,2080 nM
same,potency estimated from few doses,"MAP2K2; compound concentrations: 100 nM and 1000 nM (sheet 'Samples'), CATDS: 5.7439305981691703E-2",1350 nM
COc1cc(F)c(F)c(F)c1C(=O)c1cnc(NC2CCN(S(C)(=O)=O)CC2)nc1N [RO4600703-000],potency estimated from few doses,CDK4; [1],1310 nM
same,potency estimated from few doses,CDK7; [1],821 nM
CCCN1CCC(Oc2cc(Nc3nc(Nc4cccc(F)c4C(N)=O)c4cc[nH]c4n3)c(OC)cc2Cl)CC1 [GSK1713088A],potency estimated from few doses,"CDK7; compound concentrations: 100 nM and 1000 nM (sheet 'Samples'), CATDS: 0.191679480220071",1740 nM
same,potency estimated from few doses,ERCC2,2040 nM
COc1cc2ncn(-c3cc(O[C@H](C)c4ccccc4Cl)c(C(N)=O)s3)c2cc1OC [GSK237701A],potency estimated from few doses,STK10,574 nM
Clc1ccc(-c2nn3ncccc3c2-c2ccnc(Nc3ccccc3)n2)cc1 [GW829055X],potency estimated from few doses,"CDK4; compound concentrations: 100 nM and 1000 nM (sheet 'Samples'), CATDS: 3.2528026841687298E-2",1960 nM
same,potency estimated from few doses,"MAP2K2; compound concentrations: 100 nM and 1000 nM (sheet 'Samples'), CATDS: 3.8918058303858701E-2",1250 nM
same,potency estimated from few doses,PIM2; CATDS: 3.1911296970739501E-2,2070 nM
same,potency estimated from few doses,"PRKAG1; compound concentrations: 100 nM and 1000 nM (sheet 'Samples'), CATDS: 3.7997381036159197E-2",1320 nM
same,potency estimated from few doses,"SYK; compound concentrations: 100 nM and 1000 nM (sheet 'Samples'), CATDS: 3.0941649644307598E-2",2270 nM
Fc1ccc(-c2ncn(C3CCNCC3)c2-c2ccnc(Oc3ccc4c(c3)OCO4)n2)cc1 [SB-250715],potency estimated from few doses,MAP2K2; [1],1560 nM
same,potency estimated from few doses,MAPK11; [1],40.4 nM
same,potency estimated from few doses,PRKAG1; [1],1750 nM
NC(=O)c1cccnc1COc1cc(-c2ccc(N3CCOCC3)nc2)cc2ncccc12 [BI01125081],potency estimated from few doses,BMPR1A,1370 nM
same,potency estimated from few doses,NUAK1,1080 nM
same,potency estimated from few doses,PIK3CD; [1],126 nM
COc1ccc(-c2nn3ncccc3c2-c2ccnc(Nc3ccc4c(c3)OCCO4)n2)cc1 [GW827106X],potency estimated from few doses,"MAPK11; compound concentrations: 100 nM and 1000 nM (sheet 'Samples'), CATDS: 6.1190831662216998E-2",956 nM
same,potency estimated from few doses,PIK3CG; CATDS: 5.53437190113686E-2,1180 nM
